Results filed as inconclusive are left out. Where a call stands in place of a potency, no number is given. Calls of active or inactive are those of the source. Calls follow the shape of the dose curve; as a rule, active = well fitted cell-killing curve with a large enough effect in the repeat runs; inconclusive = weak or mixed curves; inactive = flat fitted curve, though single readings scatter.
Potency is read from the fitted curve at half-maximal effect.

This test can be described thus: qHTS assay to identify small molecule antagonists of the estrogen related receptor (ERR) signaling pathway - cell viability counter screen (AID 1224818). Particulars: ERR reporter cell line viability counter screen; series mostly up to 46.1 µM. An excerpt: National Center for Advancing Translational Sciences [NCATS]
NIH Chemical Genomics Center [NCGC]
U.S. Environmental Protection Agency [EPA]
National Institutes of Environmental Health Sciences [NIEHS]
National Toxicology Program [NTP]
U.S. Food and Drug Administration [FDA]
Estrogen related receptors (ERRs), the first orphan nuclear receptors discovered, play an important role in the control of cellular energy metabolism. ERRs are required for high-energy production in response to the environmental challenges. ERR-alpha was also identified as an adverse marker for breast cancer progression; ERR-alpha-positive tumors have a poor prognosis. To screen and to identify environmental compounds that perturb the ERR signaling pathways could provide valuable information for potential therapeutic or preventive measures in the treatment of metabolic disease. To differentiate true ERR antagonists or agonist from cytotoxic substances, the assay is multiplexed with cell viability assay.
Tox21 Assay Protocol Summary:
The ERR cells were dispensed at 2,000 cells/5 ul/well in 1536-well white plates using a Multidrop dispenser. After the assay plates were incubated at a 37 C/5% CO2 incubator for 6 hours, 23 nL of compounds dissolved in DMSO, positive and negative controls or DMSO only was transferred to the assay plate by a pin tool. The plates were incubated at 37 C for 17.5 hours. 1 ul/well of CellTiter-Fluor reagent was added into the assay plates using a Flying Reagent Dispenser. After 30 min incubation at 37 C/5% CO2, the fluorescence intensity in the plates was measured using a ViewLux plate reader.
On to `COc1ccc(CCN(C)CCCC(C#N)(c2ccc(OC)c(OC)c2)C(C)C)cc1OC` (stereo not given), for which the Potency entry was “inactive”. Next, `CC(N)=O`: “inactive”.

In the case of `NC12CC3CC(CC(C3)C1)C2`, the Potency result was “inactive”. Next, `CC(=O)OCC1=C(C(=O)O)N2C(=O)[C@@H](NC(=O)Cc3cccs3)[C@H]2SC1`: “inactive”; `CNCCC(Oc1ccc(C(F)(F)F)cc1)c1ccccc1` (stereo not given): “inactive”; `CC(C)(C)NCC(O)c1cc(O)cc(O)c1` (stereo not given): “inactive”. Next, `C1COC(NC(C2CC2)C2CC2)=N1`: “inactive”; `CC1COc2c(N3CCN(C)CC3)c(F)cc3c(=O)c(C(=O)O)cn1c23` (stereo not given): “inactive”; `N[C@@H]1CONC1=O`: “inactive”. Next, `NNCCc1ccccc1`: “inactive”; `Cc1ccc(-c2cc(C(F)(F)F)nn2-c2ccc(S(N)(=O)=O)cc2)cc1`: “inactive”. Consider `COc1nc(C)nc(Cl)c1NC1=NCCN1`, for which the Potency result was “inactive”. Next, `COC(=O)[C@H]1[C@H]2C[C@@H]3c4[nH]c5cc(OC)ccc5c4CCN3C[C@H]2C[C@@H](OC(=O)c2cc(OC)c(OC)c(OC)c2)[C@@H]1OC`: “inactive”; `CCN1CCCC1CNC(=O)c1cc(S(=O)(=O)CC)c(N)cc1OC` (stereo not given): “inactive”. Next, `CC(C(O)c1ccc(O)cc1)N1CCC(Cc2ccccc2)CC1` (stereo not given): “inactive”. Next, `Cc1c(O)cccc1C(=O)N[C@@H](CSc1ccccc1)[C@H](O)CN1C[C@H]2CCCC[C@H]2C[C@H]1C(=O)NC(C)(C)C`: 10.6 µM (active). `c1cnc2cc3c(cc2n1)C1CNCC3C1`: the Potency result was “inactive”.

Turning to `Cc1scc2c1N(C(=O)CN1CCN(C)CC1)c1ccccc1NC2=O`, the Potency entry was “inactive”. Next, `NC(=Nc1ccccc1)Nc1ccccc1`: “inactive”; `O=C(O)CP(=O)(O)O`: “inactive”. In the case of `NCCO` it was “inactive”; in that of `CNC1(C)C2CCC(C2)C1(C)C` (stereo not given), “inactive”. Next, `CCn1cc(C(=O)O)c(=O)c2cc(F)c(N3CCNC(C)C3)c(F)c21` (stereo not given): “inactive”; `CC(=O)N[C@@H](CS)C(=O)O`: “inactive”; `c1ccc2c(c1)CCCC2C1=NCCN1` (stereo not given): “inactive”. With `CC(C)C(=O)c1c(C(C)C)nn2ccccc12`, the Potency entry is “inactive”. Next, `NC(N)=Nc1nc(CSCC/C(N)=N/S(N)(=O)=O)cs1`: “inactive”; `O=C1CC2(CCCC2)CC(=O)N1CCCCN1CCN(c2ncccn2)CC1`: “inactive”.

For the compound `[Cl][In]([Cl])[Cl]`, the Potency result is “inactive”.

For the compound `O=C1NCC2(CCN(CCc3ccccc3)CC2)O1`, the Potency entry is “inactive”. In the case of `Clc1ccc2c(c1)C(N1CCNCC1)=Nc1ccccc1O2` it was “inactive”. Regarding `NC(N)=NC(=O)Cc1c(Cl)cccc1Cl`, the Potency entry was “inactive”.

In the case of `NC(Cc1ccc(Cl)cc1)C(=O)O` (stereo not given), the Potency result is “inactive”. Next, `NCCCCCC(=O)O`: “inactive”; `CCCNC(C)C(=O)Nc1ccccc1C` (stereo not given): “inactive”.

The values are drawn from PubChem BioAssay (Tox21).
